Assay results: PubChem BioAssay
Calls of active or inactive are those of the source. Unless noted, the rule behind the calls is not given here.

What was measured:
[1] = test system: Wnt5a (protein binding on small-molecule microarray); experiment: small molecules binding Wnt5a protein – biophysical, small-molecule microarray, 635/667 nm fluorescence, primary screen (AID 1142); details: 635 nm fluorescence, higher = more signal;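 note: fluorescence read at 667 nm with signal to noise per printed feature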
[2] = ATP-based viability of Huh7 replicon cells – cell-based, CellTiter-Glo luminescence, basal, 48 h, cytotoxicity control for HCV replication inhibitor project, primary screen (AID 1143); details: higher = more signal, called active from +8 up or from −8 down;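 note: Huh7 hepatoma cells carrying a hepatitis C replication reporter with no stimulus; test concentration not given here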
[3] = Pseudomonas biofilm growth suppression – PAO1 strain, BacTiter-Glo luminescence, LB-PBS, primary screen (AID 1144); details: P. aeruginosa PAO1 biofilm, 12 h, higher = more signal
[4] = basal CRE-LacZ reporter activity in PC12 – cell-based, unstimulated, primary screen (AID 1145); details: no forskolin, luminescence, 4.5 h, higher = more signal, called active from +8 up or from −8 down
[5] = forskolin-driven CRE-LacZ activity in PC12 – cell-based, CRE-LacZ reporter, forskolin-stimulated, primary screen (AID 1146); details: luminescence, 4.5 h, higher = more signal, called active from +8 up or from −8 down;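 note: PC12 cells with 6xCRE LacZ reporter stimulated by forskolin 10 µM; beta-galactosidase reporter signal reflecting CREB driven transcription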
[6] = molecular target: Streptavidin (Streptomyces avidinii) (UniProt P22629); experiment: compounds binding control protein streptavidin – biophysical, small-molecule microarray, 635/667 nm fluorescence, artefact control for SMM compound annotation, primary screen (AID 1147); details: higher = more signal;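 note: signal reflects streptavidin binding to arrayed compounds as a control protein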
[7] = probe aInhba binding on compound microarray – biochemical, small-molecule microarray, 635/667 nm fluorescence, primary screen (AID 1148); details: higher = more signal;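 note: score merges 667nm spot fluorescence with signal-to-noise for antibody binding to printed compounds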
[8] = molecular target: Torsin-1A (Homo sapiens) (UniProt O14656); experiment: TOR1A wild-type binding on microarray – cell lysate, small-molecule microarray, lysate, 635/667 nm, primary screen (AID 1149); details: COS7 hTOR1A-WT lysate, 635 nm fluorescence, higher = more signal
[9] = molecular target: Torsin-1A (Homo sapiens) (UniProt O14656); experiment: torsin A mutant lysate binding on microarrays – cell lysate, small-molecule microarray, COS7 lysate, 635/667 nm fluorescence, primary screen (AID 1150); details: COS7 hTOR1A mutant lysate, 635 nm fluorescence, higher = more signal;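 note: score pools 667 nm emission and signal to noise measuring lysate protein binding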
[10] = test system: Sonic hedgehog protein (Shh); experiment: Sonic hedgehog microarray binding compounds – biochemical, small-molecule microarray, 635/667 nm fluorescence, primary screen (AID 1151); details: 635 nm fluorescence, higher = more signal;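 note: Shh protein binding to compounds spotted on small-molecule microarray slides; score combines spot fluorescence intensity with signal-to-noise across triplicate slides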
[11] = optical density shifts of acrAB sulA E. coli – strain DRC41, OD650, 48 h, E. coli filamentation inducer project, primary screen (AID 1152); details: higher = more signal, called active from +8 up or from −8 down;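 note: E. coli MC1000 strain DRC41 lacking acrAB efflux pump and sulA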
[12] = probe aLefty1 binding on compound microarray – biochemical, small-molecule microarray, 635/667 nm fluorescence, primary screen (AID 1153); details: higher = more signal;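 note: score merges spot fluorescence with signal-to-noise ratio from the scanned slide images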
[13] = plasmodial surface anion channel blockers, osmotic lysis – cell-based, P. falciparum Indochina, OD700, 1 h, primary screen (AID 1154); details: P. falciparum Indochina infected RBC osmotic lysis, higher = more signal, called active from +8 up or from −8 down
[14] = plasmodial surface anion channel blockers, osmotic lysis – cell-based, P. falciparum Indochina, OD700, 2 h, primary screen (AID 1155);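 note: lysis reports solute entry through the parasite surface anion channel PSAC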; details: P. falciparum Indochina infected erythrocytes, higher = more signal, called active from +8 up or from −8 down
[15] = changes in parasitized red cell lysis, either direction – P. falciparum Indochina, OD700, 3 h, PSAC antagonist project, primary screen (AID 1156); details: P. falciparum-infected erythrocytes, osmotic lysis, higher = more signal, called active from +8 up or from −8 down
[16] = plasmodial surface anion channel blockers, osmotic lysis – cell-based, P. falciparum Indochina, OD700, 18 h, primary screen (AID 1157); details: P. falciparum Indochina infected erythrocytes, osmotic lysis OD700, 18 h; higher = more signal, called active from +8 up or from −8 down
[17] = S6 kinase pathway phospho-S6 level changes – cell-based, A549, cytoblot, luminescence, serum-stimulated, primary screen (AID 1158); details: 5 h, higher = more signal;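 note: serum-stimulated A549 lung adenocarcinoma cells; signal is phosphorylated S6 detected by cytoblot immunostaining with HRP secondary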
[18] = molecular target: NADPH oxidase 2 (Homo sapiens) (UniProt P04839); experiment: compounds shifting NOX2 Amplex Red fluorescence – cell-based, HEK293-NOX2, PMA-stimulated, NOX inhibitor project, primary screen (AID 1159); details: 45 min, higher = more signal, called active from +8 up or from −8 down; note: test concentration not given here
[19] = molecular target: NADPH oxidase 4 (Homo sapiens) (UniProt Q9NPH5); experiment: compounds shifting NOX4 Amplex Red fluorescence – cell-based, HEK293-NOX4, tetracycline-induced, NOX inhibitor project, primary screen (AID 1160); details: HEK293-NOX4, Amplex Red H2O2 fluorescence, 45 min; higher = more signal, called active from +8 up or from −8 down
[20] = molecular target: NADPH oxidase 5 (Homo sapiens) (UniProt Q96PH1); experiment: compounds shifting NOX5 Amplex Red fluorescence – cell-based, HEK293-NOX5, NOX inhibitor project, primary screen (AID 1161); details: HEK293-NOX5, ionomycin, 45 min, higher = more signal
Chain of NADPH oxidase 5 (Homo sapiens) (Q96PH1 whole entry, looked up): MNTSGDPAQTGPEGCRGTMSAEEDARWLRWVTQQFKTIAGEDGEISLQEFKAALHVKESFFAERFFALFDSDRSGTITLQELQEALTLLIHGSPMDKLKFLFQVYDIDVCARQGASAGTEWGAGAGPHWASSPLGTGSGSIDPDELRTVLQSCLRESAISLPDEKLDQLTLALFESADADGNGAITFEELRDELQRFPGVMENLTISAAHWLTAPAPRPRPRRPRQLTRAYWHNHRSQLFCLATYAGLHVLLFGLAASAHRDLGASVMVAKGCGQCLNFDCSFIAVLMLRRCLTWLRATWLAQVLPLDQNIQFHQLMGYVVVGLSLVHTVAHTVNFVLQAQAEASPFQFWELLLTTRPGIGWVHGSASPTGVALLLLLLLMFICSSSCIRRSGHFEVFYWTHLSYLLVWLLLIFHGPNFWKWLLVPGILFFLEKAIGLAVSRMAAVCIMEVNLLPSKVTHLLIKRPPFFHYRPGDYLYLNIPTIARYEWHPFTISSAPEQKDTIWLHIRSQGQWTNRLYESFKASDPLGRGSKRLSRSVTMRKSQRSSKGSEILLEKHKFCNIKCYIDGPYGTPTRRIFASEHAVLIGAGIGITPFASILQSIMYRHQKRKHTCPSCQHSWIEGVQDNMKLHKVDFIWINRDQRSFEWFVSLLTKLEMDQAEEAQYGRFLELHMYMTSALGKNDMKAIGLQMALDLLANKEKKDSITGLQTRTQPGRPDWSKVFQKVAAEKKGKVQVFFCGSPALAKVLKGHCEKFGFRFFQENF

Chain of NADPH oxidase 4 (Homo sapiens) (Q9NPH5 whole entry, looked up): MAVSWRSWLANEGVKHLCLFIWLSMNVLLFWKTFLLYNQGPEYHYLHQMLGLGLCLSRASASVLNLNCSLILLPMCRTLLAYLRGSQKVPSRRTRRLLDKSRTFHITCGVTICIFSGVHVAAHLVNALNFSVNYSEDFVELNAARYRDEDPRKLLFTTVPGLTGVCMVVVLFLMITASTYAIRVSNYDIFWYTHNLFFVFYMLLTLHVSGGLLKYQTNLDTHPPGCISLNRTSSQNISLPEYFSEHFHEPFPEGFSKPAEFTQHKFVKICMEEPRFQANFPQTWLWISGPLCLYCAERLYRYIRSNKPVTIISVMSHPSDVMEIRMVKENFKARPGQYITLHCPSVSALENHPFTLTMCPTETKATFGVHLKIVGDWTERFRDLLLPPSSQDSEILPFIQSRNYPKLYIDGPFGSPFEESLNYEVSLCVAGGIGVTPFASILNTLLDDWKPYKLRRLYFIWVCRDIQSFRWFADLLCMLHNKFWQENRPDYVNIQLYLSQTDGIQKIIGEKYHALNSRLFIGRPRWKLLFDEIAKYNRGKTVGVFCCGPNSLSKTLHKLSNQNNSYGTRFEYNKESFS
Chain of NADPH oxidase 2 (Homo sapiens) (P04839 whole entry, looked up): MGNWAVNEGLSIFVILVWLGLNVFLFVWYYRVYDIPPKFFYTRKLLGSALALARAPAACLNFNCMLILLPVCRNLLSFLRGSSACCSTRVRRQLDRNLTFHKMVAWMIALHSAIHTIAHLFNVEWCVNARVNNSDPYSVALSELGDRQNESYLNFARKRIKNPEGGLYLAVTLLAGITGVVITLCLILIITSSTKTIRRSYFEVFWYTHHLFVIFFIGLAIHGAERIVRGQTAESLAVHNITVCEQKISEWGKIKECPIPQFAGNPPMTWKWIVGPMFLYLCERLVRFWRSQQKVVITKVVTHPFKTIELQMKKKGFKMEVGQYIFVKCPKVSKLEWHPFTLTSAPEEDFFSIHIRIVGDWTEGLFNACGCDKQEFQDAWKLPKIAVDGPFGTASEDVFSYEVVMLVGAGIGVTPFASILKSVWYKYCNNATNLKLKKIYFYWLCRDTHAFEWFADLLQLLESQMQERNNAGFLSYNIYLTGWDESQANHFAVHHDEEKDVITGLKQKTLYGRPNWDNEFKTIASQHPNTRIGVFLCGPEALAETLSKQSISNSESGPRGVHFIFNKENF
Chain of Torsin-1A (Homo sapiens) (O14656 whole entry, looked up): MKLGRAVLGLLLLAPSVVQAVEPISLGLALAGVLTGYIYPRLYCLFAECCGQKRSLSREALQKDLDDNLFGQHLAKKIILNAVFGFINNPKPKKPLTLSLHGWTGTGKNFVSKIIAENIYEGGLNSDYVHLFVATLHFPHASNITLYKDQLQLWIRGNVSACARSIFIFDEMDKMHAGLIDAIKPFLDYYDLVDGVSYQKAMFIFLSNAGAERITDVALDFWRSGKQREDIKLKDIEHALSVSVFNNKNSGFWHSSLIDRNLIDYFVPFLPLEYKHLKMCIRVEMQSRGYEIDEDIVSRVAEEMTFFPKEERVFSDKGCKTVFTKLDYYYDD
Chain of Streptavidin (Streptomyces avidinii) (P22629 whole entry, looked up): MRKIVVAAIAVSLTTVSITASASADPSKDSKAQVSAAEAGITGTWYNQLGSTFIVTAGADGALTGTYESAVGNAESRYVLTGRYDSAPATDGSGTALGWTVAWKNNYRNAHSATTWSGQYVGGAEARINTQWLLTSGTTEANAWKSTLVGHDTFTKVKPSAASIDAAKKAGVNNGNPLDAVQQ

C=CCOC(=O)[C@H]1[C@@H]2C(=O)O[C@@H](c3ccccc3)[C@@H](c3ccccc3)N2[C@@H](c2ccc(OCCOC(=O)[C@@H]3C[C@@H]4C(=O)N[C@@H](CCCC[N+](C)(C)C)C(=O)N4[C@@H]3c3ccc(O)cc3)cc2)[C@]12C(=O)Nc1ccc(I)cc12
composite z-score [1]: 1.02
z-score [2]: -0.56 (inactive)
z-score [3]: 0.201 (inactive)
z-score [4]: 0.553 (inactive)
z-score [5]: 1.07 (inactive)
composite z-score [6]: 0.0756
composite z-score [7]: 0.632
composite z-score [8]: 1.16
composite z-score [9]: 1.57
composite z-score [10]: 2.05
z-score [11]: -1.78 (inactive)
composite z-score [12]: 0.521
z-score [13]: -1.03 (inactive)
z-score [14]: -0.497 (inactive)
z-score [15]: 5.53 (inactive)
z-score [16]: -0.582 (inactive)
z-score [17]: -2.1
z-score [18]: 1.66 (inactive)
z-score [19]: -1.21 (inactive)
z-score [20]: 0.61

CCCCCC1=C2CNC(CC(C)C)(C(=O)OC)C=C2C(C)C1=O (stereo not given)
composite z-score [1]: -0.025
z-score [2]: -0.575 (inactive)
z-score [3]: 0.661 (inactive)
z-score [4]: 0.0041 (inactive)
z-score [5]: 0.728 (inactive)
composite z-score [6]: 0.428
composite z-score [7]: 0.0668
composite z-score [8]: -0.276
composite z-score [9]: -0.207
composite z-score [10]: -0.242
z-score [11]: -1.07 (inactive)
composite z-score [12]: 0.172
z-score [13]: 1.5 (inactive)
z-score [14]: -0.602 (inactive)
z-score [15]: 0.836 (inactive)
z-score [16]: 0.347 (inactive)
z-score [17]: -0.245
z-score [18]: -0.0792 (inactive)
z-score [19]: -0.636 (inactive)
z-score [20]: -2.61

C=CCNC(=O)[C@H]1[C@@H]2C(=O)O[C@@H](c3ccccc3)[C@@H](c3ccccc3)N2[C@@H](c2ccc(OCCO)cc2)[C@]12C(=O)Nc1ccc(C#CC3(O)CCCCCC3)cc12
composite z-score [1]: 0.564
z-score [2]: -3.3 (inactive)
z-score [3]: 0.15 (inactive)
z-score [4]: -0.329 (inactive)
z-score [5]: 0.566 (inactive)
composite z-score [6]: 0.618
composite z-score [7]: 0.108
composite z-score [8]: 0.406
composite z-score [9]: 0.564
composite z-score [10]: 1.31
z-score [11]: 0.803 (inactive)
composite z-score [12]: 0.523
z-score [13]: 2.48 (inactive)
z-score [14]: 1.54 (inactive)
z-score [15]: -0.441 (inactive)
z-score [16]: 0.311 (inactive)
z-score [17]: 0.977
z-score [18]: 1.94 (inactive)
z-score [19]: 1.18 (inactive)
z-score [20]: 0.902

COc1ccc(C(O)C2C=CC3C(=O)N(C)C(=O)C3N2N(c2ccccc2)c2ccccc2)cc1 (stereo not given)
composite z-score [1]: 0.0865
z-score [2]: 0.522 (inactive)
z-score [3]: 0.219 (inactive)
z-score [4]: 0.629 (inactive)
z-score [5]: 0.517 (inactive)
composite z-score [6]: 1.35
composite z-score [7]: 0.105
composite z-score [8]: 0.153
composite z-score [9]: 0.368
composite z-score [10]: -0.176
z-score [11]: -1.3 (inactive)
composite z-score [12]: 0.363
z-score [13]: 2.07 (inactive)
z-score [14]: 1.14 (inactive)
z-score [15]: 0.509 (inactive)
z-score [16]: 0.974 (inactive)
z-score [17]: -0.478
z-score [18]: -0.685 (inactive)
z-score [19]: -2.05 (inactive)
z-score [20]: -0.77

COc1ccc([Si](C)(C)[C@H]2[C@H](CCO)O[C@@]3(C(=O)N(Cc4cccc(N(C=O)c5ccccc5)c4)c4ccccc43)[C@@H]2C)cc1
composite z-score [1]: 0.313
z-score [2]: -6.26 (inactive)
z-score [3]: -0.914 (inactive)
z-score [4]: -0.417 (inactive)
z-score [5]: -1.56 (inactive)
composite z-score [6]: 1.21
composite z-score [7]: -0.018
composite z-score [8]: 0.939
composite z-score [9]: 1.01
composite z-score [10]: 1.78
z-score [11]: 2.15 (inactive)
composite z-score [12]: -0.339
z-score [13]: 2.24 (inactive)
z-score [14]: 2.47 (inactive)
z-score [15]: 1.1 (inactive)
z-score [16]: 1.82 (inactive)
z-score [17]: 1.91
z-score [18]: -1.31 (inactive)
z-score [19]: 0.451 (inactive)
z-score [20]: 0.00518

CC1CC/C=C\[C@H]2OC34C=CCN(Cn5nnc6ccccc65)C(=O)[C@H]3N(CCCCCCO)C(=O)[C@@H]4C2C(=O)O1 (stereo not given in full)
composite z-score [1]: -0.755
z-score [2]: 0.835 (inactive)
z-score [3]: -1.18 (inactive)
z-score [4]: -0.0859 (inactive)
z-score [5]: 0.19 (inactive)
composite z-score [6]: -0.399
composite z-score [7]: -0.12
composite z-score [8]: -1.51
composite z-score [9]: -1.11
composite z-score [10]: -0.415
z-score [11]: 0.699 (inactive)
composite z-score [12]: 0.0999
z-score [13]: 0.59 (inactive)
z-score [14]: -0.139 (inactive)
z-score [15]: -0.248 (inactive)
z-score [16]: 0.527 (inactive)
z-score [17]: 1.2
z-score [18]: 1.02 (inactive)
z-score [19]: 0.515 (inactive)
z-score [20]: 2.37

COc1cc(OC)c(C(O)C2C=CC3C(=O)N(c4ccccc4)C(=O)C3N2Nc2ccc(C(C)C)cc2)cc1Br (stereo not given)
composite z-score [1]: 0.386
z-score [2]: -0.942 (inactive)
z-score [3]: -1.49 (inactive)
z-score [4]: 1.78 (inactive)
z-score [5]: -0.567 (inactive)
composite z-score [6]: 1.71
composite z-score [7]: 0.136
composite z-score [8]: 0.255
composite z-score [9]: 0.345
composite z-score [10]: 0.415
z-score [11]: 0.857 (inactive)
composite z-score [12]: -0.0889
z-score [13]: 2.94 (inactive)
z-score [14]: 1.93 (inactive)
z-score [15]: -0.255 (inactive)
z-score [16]: 1.49 (inactive)
z-score [17]: -1.06
z-score [18]: 0.0256 (inactive)
z-score [19]: -3.73 (inactive)
z-score [20]: -2.24

COC(=O)c1cccc([C@H]2OC(=CC(=O)OC(C)C)C[C@@H](c3cccc(C(=O)OC)c3)O2)c1
composite z-score [1]: 1.19
z-score [2]: -2.17 (inactive)
z-score [3]: 0.111 (inactive)
z-score [4]: 1.26 (inactive)
z-score [5]: 1.05 (inactive)
composite z-score [6]: 1.21
composite z-score [7]: 0.0649
composite z-score [8]: 1.64
composite z-score [9]: 1.53
composite z-score [10]: 1
z-score [11]: -0.576 (inactive)
composite z-score [12]: 0.635
z-score [13]: 18.5 (active)
z-score [14]: 3.17 (inactive)
z-score [15]: 0.487 (inactive)
z-score [16]: 0.683 (inactive)
z-score [17]: 0.0055
z-score [18]: -0.679 (inactive)
z-score [19]: -1.6 (inactive)
z-score [20]: -2.04
